The campaign covered roughly 410,000 compounds. About 7,200 (1.8%) were called active. Another 7% or so got no clear call; they are omitted. What follows is part of a selection rich in actives, with near analogues and random picks from the rest. Entries that show only a call come without a potency. Unmarked numbers belong to inactive results. Calls follow the shape of the dose curve; as a rule, active = well fitted activation curve with a large enough effect; inconclusive = small, poorly fitted or top-dose-only effect, or another doubt; inactive = no such curve, though single readings can be large or run the other way.
test: qHTS of TDP-43 Inhibitors; settings: TDP-43 expressing yeast growth rescue, BacTiter-Glo, 24 h; series mostly up to 46.1 µM; also: nearly all actives have a fitted effect of over 50% in size
Text: The goal of this project is to identify new chemical probes capable of reversing the toxicity associated with TDP-43 which is associated with frontotemporal lobar degeneration and amyotrophic lateral sclerosis. These compounds will provide a complementary approach to deciphering the tangled mechanisms of toxicity and protection that we have uncovered through genome-wide genetic screens and are beginning to uncover in a large-scale proteomics analysis with mass spectroscopy.
To this end, a miniaturized assay was developed to be screened against the Molecular Libraries Small Molecule Repository (MLSMR) to discover TDP-43 inhibitors. Please note that in the set-up this yeast-based assay compounds that inhibit as TDP-43, have a read-out as activators.
NIH Chemical Genomics Center [NCGC]
NIH Molecular Libraries Probe Centers Network [MLPCN]
Assay Submitter (PI): Susan Lindquist, Whitehead Institute/MIT
Dispense 2.5 microL yeast galactose medium per 1536-well plate, pin compound, dispense 2.5 microL TDP-43 expressing yeast in galactose medium at OD600=0.02 (pregrown in raffinose medium to mid-log phase) per well, incubate for 24 hr at 30 deg C, and cell growth will be measured using 5 microL of Bactiter/Glo reagent to entire plate and read using Luminescence Protocol in ViewLux.
Potency is read from the fitted curve at half-maximal effect.

Compound | Potency | growth rescue (activation)
CCN1CCN(CCCNC(=O)c2ccc3c(c2)sc2nc(-c4ccc(OC)cc4)cn23)CC1 | inactive | 
CN(Cc1ccccc1)C(=O)c1cn(C)c2ccc(S(=O)(=O)N(C)C3CCCCC3)cc2c1=O | inactive | 
Cc1nc2ccccc2c(-c2ccccc2)c1C(=O)c1ccccc1 | 22.4 µM (active) | 
CCCN(CCC)CCCNC(=O)Cn1cc2c(n1)-c1c(oc(C(=O)N3CCCC3)c1C)CC2 | inactive | 
CNc1ccc(-c2nc(-c3ccccc3C)no2)cc1[N+](=O)[O-] | inactive | 
CCOc1ccc(CNC(=O)C2CCCN(S(=O)(=O)N(CC)c3ccc(OCC)cc3)C2)cc1 (configuration not stated) | inactive | 
COCc1nc2ccccc2n1Cc1ccccc1Br | 20 µM (active) | 
COc1cc(C(c2c(NC(=O)c3ccco3)sc(C)c2C)N2CCOCC2)cc(OC)c1OC (configuration not stated) | inactive | 
O=C(C1CCN(c2nnc(-n3cccc3)s2)CC1)N1CCc2ccccc2C1 | 35.5 µM (active) | 
CCc1ccccc1NC(=O)c1sc2nc3c(cc2c1N)CN(Cc1ccccc1)CC3 | inactive | 
CCOC(=O)c1ccc(NC(=O)c2nc(SCc3ccc(F)cc3)ncc2Cl)cc1 | inactive | 
COc1ccc(S(=O)(=O)NCC(c2ccc(N(C)C)cc2)N2CCc3ccccc32)cc1OC (configuration not stated) |  | -42.7% [at 9.22 µM]
Cc1cc(C)c2oc(C(=O)Nc3ccc(S(=O)(=O)N4CCCCCC4)cc3)cc(=O)c2c1 | inactive | 
CCOC(=O)C1CCCN(C(=O)C2CCN(c3nnc(-n4cccc4)s3)CC2)C1 (configuration not stated) | inactive | 
S=c1[nH]nc(NCCc2ccccc2)s1 |  | -8.25% [at 0.397 µM]
COc1ccc(N2CCN(C(=O)c3c(C)oc4nc(C)nc(N5CCCC5)c34)CC2)cc1 | inactive | 
CCOC(=O)c1cnc(SCC(=O)Nc2ccccc2C(=O)OC)nc1N | 22.4 µM (active) | 
O=C(O)c1cc([N+](=O)[O-])c(Nc2cccc3ccccc23)c([N+](=O)[O-])c1 | 11.2 µM (active) | 
COc1ccc(OC)c(-n2nnc3c(sc4nc(C)c(Br)c(C)c43)c2=O)c1 | inactive | 
Cc1cc(C)cc(NC(=O)CCCc2nc(-c3ccccc3Cl)no2)c1 | inactive | 
CCOC1CCCCC1NS(=O)(=O)c1ccc(Cl)cc1 (configuration not stated) | inactive | 

Compound | Potency | growth rescue (activation)
N#Cc1ccc(C(C(=O)NCc2ccccc2)n2c(=O)c(-c3ccco3)nc3ccccc32)cc1 (configuration not stated) | inactive | 
COc1cc(OC)c(NC(=O)c2cc(S(=O)(=O)N3CCCC3)cn2C)cc1Cl | inactive | 
COc1ccc(-c2cc(-c3nc(-c4cc(OC)c(OC)c(OC)c4)no3)[nH]n2)c(OC)c1 | inactive | 
CCc1ccc(NC(=O)C2CCCN2S(=O)(=O)c2ccc3nc(-c4ccccc4)[nH]c3c2)cc1 (configuration not stated) | inactive | 
COc1ccccc1NC(=O)CCC(=O)N1CC(C)Oc2ccc(C)cc21 (configuration not stated) | inactive | 
Cc1c(Cl)cccc1NC(=O)Cn1cc(C(=O)c2cccs2)c2ccccc21 | inactive | 
COc1ccc(-c2cn3c(n2)sc2cc(C(=O)Nc4ccccc4F)ccc23)cc1 | inactive | 
CCOC(=O)c1cc(C)sc1NC(=O)C1CCC1 | inactive | 
COc1ccc(C(C(=O)NCc2ccccc2)n2c(=O)c(-c3ccccc3)nc3ccccc32)cc1 (configuration not stated) | inactive | 
Cc1ccc(C(=O)Nc2cc3c(cc2N2CCCC2)n(C)c(=O)c(=O)n3C)cc1 | inactive | 
Cc1ccc2c(=O)cc(C(=O)Nc3sc4c(c3C(=O)NCc3cccnc3)CCCC4)oc2c1 | inactive | 
COC(=O)c1ccccc1NC(=O)CSc1n[nH]c(-c2ccncc2)n1 | inactive | 
Cc1ccc(C(=O)Nc2nnc(C3=COCCO3)o2)cc1C | inactive | 
Cc1ccc(C(=O)N/N=C\c2cc(Br)c(Br)o2)cn1 | inactive | 
CCN(C(=O)Cc1c(C(=O)O)n(CC)c2ccccc12)c1ccccc1C | 25.1 µM (active) | 
COC(C[C@@H]1O[C@@H]1C(=O)[C@H](C)OCc1ccccc1)OC | inactive | 
CCc1nc(Nc2ccc3nccnc3c2)c2oc3ccccc3c2n1 | inactive | 
Cc1ccccc1NC(=O)Cn1c(=O)n(CCCCC(=O)NCc2ccccc2Cl)c(=O)c2ccccc21 | inactive | 
CCC(=O)N1CCc2cc(S(=O)(=O)NC(Cc3ccccc3)C(=O)NCc3ccc(C)cc3)ccc21 (configuration not stated) | inactive | 
COc1cccc(C(=O)c2sc3nc(-c4ccccc4)cc(C(F)(F)F)c3c2N)c1 | inactive | 
CCCS(=O)(=O)c1c(Nc2ccccc2C)sc(C(=O)c2ccccc2)c1N | inactive | 

Compound | Potency | growth rescue (activation)
Cc1cccc(C(=O)Nc2ccc(-c3nc4ncccc4o3)cc2C)c1 | inactive | 
Cc1ccc(CNS(=O)(=O)c2ccc3c(c2)N(C)CCO3)cc1 | 15.8 µM (active) | 
CCOc1ccc(NC(=O)C(CC(C)C)N2Cc3ccccc3C2=O)cc1 (configuration not stated) | inactive | 
CCCc1c(C(=O)O)cnn1-c1ccc(Cl)cc1 | 20 µM (active) | 
OC(COCC1COc2ccccc2O1)CN1CCN(c2ccc(F)cc2)CC1 (configuration not stated) | inactive | 
CCOc1cccc2cc(-c3cn4c(n3)sc3cc(C)ccc34)c(=O)oc12 | inactive | 
CCCCc1nn2c(=O)cc(COC(=O)c3ccc(NC(=O)c4ccccc4C)cc3)nc2s1 | inactive | 
O=C(COC(=O)c1ccccc1Br)Nc1nnc(-c2ccccc2)o1 | 22.4 µM (active) | 
COc1ccc2c(c1)c(N1CCCC1=O)c(C(=O)Nc1ccccc1C(F)(F)F)n2C | inactive | 
O=C(CSc1nc(Nc2ccc(F)c(F)c2)c2ccccc2n1)c1ccc(Cl)cc1 | inactive | 
O=C(Nc1ccc(S(=O)(=O)N2CCC(c3nc4ccccc4s3)CC2)cc1)c1ccccc1F | inactive | 
O=Cc1c(Cl)cccc1Cl | inactive | 
COc1cc(OC)c(OC)cc1CN1CCN(C(=O)c2cccc3ccccc23)CC1 | inactive | 
COc1ccccc1N1CCN(C(=O)c2cc3c(-c4ccc(Cl)cc4)nn(C)c3s2)CC1 | 35.5 µM (active) | 
Cc1ccc(C(=O)N2c3ncnn3C3(CCCCC3)[C@@H]3CCCC[C@@H]32)cc1 | 22.4 µM (active) | 
O=C(Nc1cccc(-c2nc3ccccc3o2)c1)c1cccc(Br)c1 | inactive | 
O=C(CSc1nccn1C1CCCC1)Nc1cc(C(F)(F)F)ccc1Cl | inactive | 
COc1ccccc1C(=O)Nc1cccc(C(=O)N2CCOCC2)c1 | inactive | 
CCOC(=O)c1cc(-c2ccccc2)n(-c2cccc(C(=O)Nc3cc(OC)cc(OC)c3)c2)c1C | inactive | 
COc1ccc(C2CC(=O)n3c(nc4ccccc43)S2)cc1OC (configuration not stated) | inactive | 

Source: PubChem BioAssay AID652104 (National Center for Advancing Translational Sciences (NCATS), 2013)
